Experiment [1] in a line: binders of probe aFSTL3 on microarray, primary screen, stem cell growth factor project, biochemical, small-molecule microarray, fluorescence 635/667 (AID 1064).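 Further: measures binding of the biotinylated anti-FSTL3 antibody to printed compounds.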 Conditions: higher = more signal.
The nature of experiment [2]: binders from COS7 lysate, DM2A8 probe, primary screen, torsin A project, cell lysate, small-molecule microarray, fluorescence 635/667 (AID 1065). The following applies: higher = more signal, COS7 lysate expressing mutant human TOR1A.
A short description of experiment [3]: binders of probe aFGF2 on microarray, primary screen, stem cell growth factor project, biochemical, small-molecule microarray, fluorescence 635/667 (AID 1067).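 Further: measures binding of biotinylated aFGF2 protein to printed compounds on slides; z-score merges feature fluorescence and signal-to-noise across triplicate slides.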 Conditions: higher = more signal.
The nature of experiment [4]: binders of probe aFGF10 on microarray, primary screen, stem cell growth factor project, biochemical, small-molecule microarray, fluorescence 635/667 (AID 1071).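 Further: score merges 667 nm spot intensity and signal to noise from triplicate slides.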 The following applies: higher = more signal.
Experiment [5] deals with Neurogenic locus notch homolog protein 2 (Homo sapiens) (UniProt Q04721). Description: Notch2 binders on small-molecule microarrays, primary screen, biochemical, small-molecule microarray, 635 nm fluorescence, stem cell growth factors (AID 1073). The following applies: Notch2 binding, higher = more signal.
Neurogenic locus notch homolog protein 2 (Homo sapiens), sequence (Q04721 whole entry, looked up, canonical isoform): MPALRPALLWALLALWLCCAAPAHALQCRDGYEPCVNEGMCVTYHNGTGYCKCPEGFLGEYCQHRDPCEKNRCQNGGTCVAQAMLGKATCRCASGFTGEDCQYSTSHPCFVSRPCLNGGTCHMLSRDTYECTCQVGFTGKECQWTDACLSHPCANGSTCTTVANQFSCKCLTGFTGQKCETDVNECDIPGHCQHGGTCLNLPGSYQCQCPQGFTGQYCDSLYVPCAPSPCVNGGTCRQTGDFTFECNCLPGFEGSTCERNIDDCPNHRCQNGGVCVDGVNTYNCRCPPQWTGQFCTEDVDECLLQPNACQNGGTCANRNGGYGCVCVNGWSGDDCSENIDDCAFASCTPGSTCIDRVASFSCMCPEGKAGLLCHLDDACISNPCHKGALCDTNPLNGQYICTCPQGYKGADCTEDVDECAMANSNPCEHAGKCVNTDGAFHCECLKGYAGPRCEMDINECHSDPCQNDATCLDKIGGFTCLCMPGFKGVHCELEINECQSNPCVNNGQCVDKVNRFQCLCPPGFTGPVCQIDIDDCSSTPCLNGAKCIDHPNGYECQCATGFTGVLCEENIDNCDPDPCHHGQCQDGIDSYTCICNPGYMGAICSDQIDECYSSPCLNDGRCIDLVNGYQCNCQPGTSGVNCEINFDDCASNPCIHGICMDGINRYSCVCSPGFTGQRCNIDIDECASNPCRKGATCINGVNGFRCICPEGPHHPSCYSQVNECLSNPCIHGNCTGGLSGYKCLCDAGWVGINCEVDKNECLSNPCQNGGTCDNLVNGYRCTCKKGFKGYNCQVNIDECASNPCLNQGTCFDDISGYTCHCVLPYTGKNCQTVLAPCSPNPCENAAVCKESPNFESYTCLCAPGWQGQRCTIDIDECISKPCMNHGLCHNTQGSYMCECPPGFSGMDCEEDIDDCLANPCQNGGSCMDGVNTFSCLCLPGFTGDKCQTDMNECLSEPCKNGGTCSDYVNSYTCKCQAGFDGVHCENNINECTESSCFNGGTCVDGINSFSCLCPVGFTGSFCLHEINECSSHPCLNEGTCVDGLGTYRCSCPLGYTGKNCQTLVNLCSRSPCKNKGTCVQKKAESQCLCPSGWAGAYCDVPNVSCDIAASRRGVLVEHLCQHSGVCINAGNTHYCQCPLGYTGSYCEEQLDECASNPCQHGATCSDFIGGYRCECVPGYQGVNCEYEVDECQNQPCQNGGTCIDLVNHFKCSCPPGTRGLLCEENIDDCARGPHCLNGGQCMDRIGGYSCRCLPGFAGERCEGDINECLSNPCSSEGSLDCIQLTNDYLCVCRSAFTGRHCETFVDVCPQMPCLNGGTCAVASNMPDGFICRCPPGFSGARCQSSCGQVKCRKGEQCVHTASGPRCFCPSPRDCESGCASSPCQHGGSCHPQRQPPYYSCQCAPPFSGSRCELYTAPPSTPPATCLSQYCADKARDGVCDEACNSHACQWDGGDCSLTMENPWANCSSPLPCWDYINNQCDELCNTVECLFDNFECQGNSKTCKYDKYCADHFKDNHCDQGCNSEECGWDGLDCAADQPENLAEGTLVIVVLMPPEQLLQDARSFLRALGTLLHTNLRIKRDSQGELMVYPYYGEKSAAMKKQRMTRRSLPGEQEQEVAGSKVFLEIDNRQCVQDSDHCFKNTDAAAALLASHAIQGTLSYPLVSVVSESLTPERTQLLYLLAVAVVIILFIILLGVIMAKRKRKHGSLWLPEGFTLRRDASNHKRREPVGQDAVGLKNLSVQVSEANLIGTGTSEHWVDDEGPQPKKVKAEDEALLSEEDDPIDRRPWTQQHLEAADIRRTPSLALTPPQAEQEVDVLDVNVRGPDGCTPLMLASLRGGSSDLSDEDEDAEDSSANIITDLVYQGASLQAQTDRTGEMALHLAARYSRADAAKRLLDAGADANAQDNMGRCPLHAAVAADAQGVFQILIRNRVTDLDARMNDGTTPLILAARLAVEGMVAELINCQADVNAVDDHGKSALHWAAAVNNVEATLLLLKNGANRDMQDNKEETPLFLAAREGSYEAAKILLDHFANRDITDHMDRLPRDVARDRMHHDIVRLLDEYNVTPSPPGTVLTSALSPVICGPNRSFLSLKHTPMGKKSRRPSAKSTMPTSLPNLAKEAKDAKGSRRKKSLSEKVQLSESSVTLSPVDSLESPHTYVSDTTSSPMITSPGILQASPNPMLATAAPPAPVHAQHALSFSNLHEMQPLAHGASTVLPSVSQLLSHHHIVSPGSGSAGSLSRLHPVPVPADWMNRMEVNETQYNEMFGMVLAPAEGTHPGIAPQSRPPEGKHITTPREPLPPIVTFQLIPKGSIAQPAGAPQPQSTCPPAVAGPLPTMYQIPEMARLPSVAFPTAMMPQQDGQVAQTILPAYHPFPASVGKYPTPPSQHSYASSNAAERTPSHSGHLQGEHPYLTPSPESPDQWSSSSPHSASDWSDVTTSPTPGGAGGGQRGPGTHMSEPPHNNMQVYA
Experiment [6] deals with Pro-neuregulin-1, membrane-bound isoform (Homo sapiens) (UniProt Q02297). Description: NRG1 binders on small-molecule microarrays, primary screen, psychiatric disease protein project, biochemical, small-molecule microarray, fluorescence 635/667 (AID 1075).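 Further: score combines 667 nm spot fluorescence with signal to noise.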 The following applies: NRG1 binding, 635 nm fluorescence, higher = more signal.
Pro-neuregulin-1, membrane-bound isoform (Homo sapiens), sequence (Q02297 whole entry, looked up, the tested form may be a part, canonical isoform): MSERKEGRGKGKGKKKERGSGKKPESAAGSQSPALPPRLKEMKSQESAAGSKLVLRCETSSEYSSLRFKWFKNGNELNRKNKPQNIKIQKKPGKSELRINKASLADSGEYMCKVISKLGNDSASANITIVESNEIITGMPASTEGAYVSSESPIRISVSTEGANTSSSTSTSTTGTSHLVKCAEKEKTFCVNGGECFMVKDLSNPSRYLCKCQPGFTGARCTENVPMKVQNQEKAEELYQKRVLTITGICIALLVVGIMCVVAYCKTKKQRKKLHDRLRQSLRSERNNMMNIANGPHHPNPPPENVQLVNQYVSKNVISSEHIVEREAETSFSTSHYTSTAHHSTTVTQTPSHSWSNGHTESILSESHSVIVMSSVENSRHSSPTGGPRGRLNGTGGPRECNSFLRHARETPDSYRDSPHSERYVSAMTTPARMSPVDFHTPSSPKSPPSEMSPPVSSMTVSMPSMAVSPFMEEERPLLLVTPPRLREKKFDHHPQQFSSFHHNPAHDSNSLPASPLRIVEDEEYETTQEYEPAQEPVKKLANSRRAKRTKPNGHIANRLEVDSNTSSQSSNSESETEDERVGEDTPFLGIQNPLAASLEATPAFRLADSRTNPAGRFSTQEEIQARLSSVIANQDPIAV
For experiment [7], the system named is Neuregulin-1 EGF-like domain. Description: binders of neuregulin-1 EGF-like domain, primary screen, biochemical, small-molecule microarray, 635 nm fluorescence (AID 1081).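 Further: binding of the protein to compounds printed on small-molecule microarray slides.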 Conditions: small-molecule microarray binding, higher = more signal.
Experiment [8] in a line: FRG1 promoter luciferase signal modulators, primary screen, FRG1 inhibition for FSHD, cell-based, C2C12 myotubes, firefly/Renilla luciferase, luminescence (AID 1084). Conditions: higher = more signal, called active from +8 up or from −8 down.
A short description of experiment [9]: binders of probe aFST on microarray, primary screen, stem cell growth factor project, biochemical, small-molecule microarray, fluorescence 635/667 (AID 1086).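 Further: score merges 667 nm fluorescence with signal-to-noise of each printed compound spot.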 The following applies: higher = more signal.
The nature of experiment [10]: binders of probe aHhip on microarray, primary screen, stem cell growth factor project, biochemical, small-molecule microarray, fluorescence 635/667 (AID 1087).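 Further: score merges spot fluorescence at 667nm with spot signal to noise ratio.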 The following applies: higher = more signal.

Each structure is given as a SMILES string. The source made the active and inactive calls.

Take `O=C1CCCC(C2=CCCCC2=O)C1` (stereo not given): the composite z-score in experiment [1] is -0.31; in [2], 0.213; in [3], -0.0895; in experiment [4], 0.0787; in experiment [5], 0.312; in [6], -0.3. Further, the values for the composite z-score in [7], in experiment [9] and in experiment [10] were 0.165, 0.0915 and 0.157, respectively. In addition, the z-score in experiment [8] is 0.222 (inactive).

Turning to `COC(=O)CC=C[C@@H](C)[C@@H](C=NOCC[C@@H]1C=C[C@H](OC(C)=O)[C@@H](COC(C)=O)O1)NS(=O)(=O)c1ccc(C)cc1`, the composite z-score in experiment [1] was -0.186; in [2] it was 1.86; in [3] it was -0.129; in experiment [4] it was -0.371; in experiment [5], -0.134; in [6], -0.512. Further, the composite z-score in experiment [7] was -0.123; in [9], 0.153; in [10] it was -0.0296. The z-score in [8] is 0.0469 (inactive).

Turning to `CC(CCN1CCCCc2nc(C)c(C)cc21)=NOC[C@@H](C)[C@H](OCc1ccccc1)C(C)C`, the composite z-score in experiment [1] was -0.443; in [2], -0.548; in experiment [3], -0.29; in [4], -0.776; in experiment [5] it was -1.38; in [6], -0.559. The composite z-score in experiment [7] was -0.545; in experiment [9] it was -2.12; in experiment [10], -0.0423. Further, in experiment [8], the z-score was -0.688 (inactive).

Take `CON=CC[C@@H]1C=C[C@H](OC(C)=O)[C@@H](COC(C)=O)O1`: the composite z-score in experiment [1] is -0.043; in [2] it was 0.0682; in [3], -0.0006; in experiment [4], 0.119; in [5] it was 0.255; in [6], -0.189. In addition, the results for the composite z-score in experiment [7], in [9] and in experiment [10] were -0.686, 0.143 and 0.151, respectively. The z-score in [8] was 0.41 (inactive).

As for `COC(=O)NCC=Cc1nc(CCCO)co1`, the composite z-score in [1] is -0.596; in experiment [2] it was 0.273; in experiment [3] it was -0.0174; in experiment [4], 0.525; in experiment [5] it was 0.623; in experiment [6] it was 0.177. Also, the composite z-score was 0.414 in experiment [7], 0.0512 in experiment [9] and -0.287 in experiment [10]. The z-score in experiment [8] was -0.435 (inactive).

For the compound `CC(=O)OC[C@H]1OC(ON=CC[C@@H]2C=C[C@H](OC(C)=O)[C@@H](COC(C)=O)O2)[C@H](OC(C)=O)[C@@H](OC(C)=O)[C@@H]1OC(C)=O` (stereo not given in full), the composite z-score is -0.314 in experiment [1]; 0.585 in experiment [2]; -0.076 in experiment [3]; 0.398 in [4]; 0.94 in [5]; -0.555 in [6]. Also, the composite z-score is -0.595 in experiment [7], 0.52 in [9] and 0.0972 in experiment [10]. Moreover, the z-score in [8] was -0.0946 (inactive).

Take `COC(=O)CC=C[C@@H](C)[C@@H](C=NOC[C@H]1O[C@H](c2ccccc2)C=C[C@@H]1Oc1ccc(OC)cc1)NS(=O)(=O)c1ccc(C)cc1`: the composite z-score was 0.577 in experiment [1]; -0.564 in [2]; -0.127 in [3]; -1.06 in experiment [4]; -0.766 in [5]; -0.754 in [6]. The composite z-score in experiment [7] is -1.29; in experiment [9] it was -0.0763; in experiment [10], -0.0645. The z-score in experiment [8] was -0.461 (inactive).

Take `C[C@@H]1CC[C@H]2C(=O)O[C@@H](Cc3ccccc3)CN2[C@H]1c1ccc(Br)cc1`: the composite z-score in [1] is -0.395; in experiment [2] it was 0.207; in experiment [3], -0.185; in experiment [4], -0.112; in experiment [5], 0.526; in experiment [6] it was 0.649. The results for the composite z-score in [7], in experiment [9] and in experiment [10] were 0.408, 0.384 and -0.201, respectively. Besides, the z-score in experiment [8] was -0.205 (inactive).

In the case of `CCOC(=O)C1=NO[C@]2(C=C(Br)C3(OCCCO3)[C@H]3O[C@H]32)C1`, the composite z-score was 0.0733 in experiment [1]; 2.19 in experiment [2]; -0.116 in experiment [3]; -0.229 in [4]; -0.212 in experiment [5]; -0.722 in experiment [6]. Besides, the composite z-score was -0.208 in experiment [7], -0.132 in experiment [9] and -0.0726 in experiment [10]. Moreover, the z-score in [8] is 0.293 (inactive).

For `CC[C@@H](c1ccccc1)n1c(=O)n2n(c1=O)[C@H]1[C@H](O)[C@@H]3O[C@@H]3C(=O)[C@H]1CC2`, the composite z-score was -0.66 in experiment [1]; -0.283 in experiment [2]; -0.103 in [3]; 0.335 in experiment [4]; 0.395 in [5]; -0.0023 in experiment [6]. The results for the composite z-score in experiment [7], in experiment [9] and in [10] were -0.088, 0.0182 and 0.0373, respectively. Moreover, in experiment [8], the z-score is 0.327 (inactive).

Consider `COC(=O)C1=C(C)N(Cc2ccccc2)[C@]23O[C@](C(=O)OC)(C(=O)N2[C@@H]1c1ccccc1)C(C(=O)OC)=C3C(=O)OC`, for which the composite z-score in experiment [1] is -0.309; in experiment [2], 0.458; in experiment [3], -0.0232; in [4], 1.1; in [5], 0.926; in [6] it was 0.435. For the same compound, the composite z-score is 1.21 in experiment [7], 0.294 in experiment [9] and -0.0003 in experiment [10]. Moreover, the z-score in experiment [8] was -1.51 (inactive).

Consider `COC(=O)CC=C[C@@H](C)[C@@H](C=NO[C@@H](C)c1cn([C@H](CO)Cc2ccccc2)nn1)OC`, for which the composite z-score was -0.446 in [1]; 1.68 in experiment [2]; -0.119 in experiment [3]; -0.0052 in experiment [4]; 0.0576 in experiment [5]; -0.0718 in [6]. In addition, the composite z-score in [7] is -0.265; in experiment [9], 0.0066; in [10], -0.34. For the same compound, in [8], the z-score is -0.839 (inactive).

The values are drawn from PubChem BioAssay.
